High-throughput results deposited in PubChem BioAssay by several laboratories.
PfHsp40 yeast = restores yeast growth despite PfHsp40 toxicity | AID 504582 | 340,000 compounds, 0.68% hits | S. cerevisiae expressing PfHsp40, growth rescue, ATP luminescence | growth rescue, % at 12.5 µM; in the data active = growth rescue above about 28%, passing the limit was not always enough;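 also: yeast W303a lacking pdr1 and pdr3 grown in galactose medium; growth measured after three days at 30 °C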
FBA Mtb inh = inhibitors of M. tuberculosis fructose-bisphosphate aldolase; AID 588726; purified M. tuberculosis FBA, fluorescence read-out; inhibition, % at 1 µM; 360,000 compounds, 2.3% hits; in the data active = inhibition above about 27%;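 also: 0% = vehicle and 100% = reference inhibitor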
Target sequence (P9WQA3 whole entry, looked up): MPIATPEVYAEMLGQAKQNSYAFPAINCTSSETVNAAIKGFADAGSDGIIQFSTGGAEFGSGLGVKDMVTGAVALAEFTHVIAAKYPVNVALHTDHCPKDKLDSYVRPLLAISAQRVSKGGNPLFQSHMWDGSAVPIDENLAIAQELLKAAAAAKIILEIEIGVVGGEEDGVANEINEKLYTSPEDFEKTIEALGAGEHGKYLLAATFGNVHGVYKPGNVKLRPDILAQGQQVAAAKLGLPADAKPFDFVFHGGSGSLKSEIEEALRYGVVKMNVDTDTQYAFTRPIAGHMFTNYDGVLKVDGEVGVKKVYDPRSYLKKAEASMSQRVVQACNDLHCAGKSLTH
PrP 5UTR inh = inhibition of PrP 5' UTR reporter expression; cell-based PrP 5' UTR mRNA reporter, plate reader; inhibition, % (no concentration beside the values); 340,000 compounds, 0.35% hits; AID 488862; in the data active = inhibition above about 52%; also: 0 = median of the neutral control wells
PrPC surface inh = reduces human prion protein on the cell surface | 370,000 compounds, 0.43% hits | inhibition, % at 13.8 µM | cell surface PrPC, TR-FRET read-out; in the data active = inhibition above about 24%; also: 0% = median of the test wells and 100% = reference compound wells
GDH-TPI counter = counter-screen for M. tuberculosis FBA inhibitors: GDH-TPI coupled enzymes; inhibition, % at 4.8 µM; AID 588335; 360,000 compounds, 1.2% hits; GDH-TPI coupled enzyme counterscreen, NADH absorbance; in the data active = inhibition above about 30%;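 also: 0% = DMSO wells and 100% = wells lacking the enzyme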
BJeLR viability = kills HRASV12-expressing BJeLR cells. BJeLR (HRASV12) viability, CellTiter-Glo ATP luminescence, 48 h. AID 1554. 300,000 compounds, 0.17% hits. inhibition, % (test concentration not listed); in the data active = inhibition above about 50%
Starred values were filed as active, the others as inactive; x = not tested or not shown; + = active, no number. A selection: hits, their analogues and other compounds. The true share with any hit is near 4.5%.

SMILES	PfHsp40 yeast	FBA Mtb inh	PrP 5UTR inh	PrPC surface inh	GDH-TPI counter	BJeLR viability
CCCCNc1c(-c2ccc(-c3cccc(Cl)c3)cc2)nc2ccccn12	207*	23	-31	8	10	-2
CCNC(=S)N/N=C(\C)c1ccc2ccccc2c1OC(F)F	62*	-1	-23	-1	16	0
CN(C)c1ccc(/C=N/NC(=O)c2ccn(C)n2)cc1	1	-3	-39	-13	33*	5
O=C(NCc1ccccc1F)C1CCC(CNS(=O)(=O)c2cccc3cccnc23)CC1 (stereo unspecified)	x	x	x	5	x	x
CCN(C(=O)CN1C(=O)S/C(=C\c2ccc(Cl)cc2)C1=O)C1CCS(=O)(=O)C1 (stereo unspecified)	0	0	0	0	34*	0
CC1=CC(c2ccccc2)n2nc(N3C(=O)c4ccccc4C3=O)nc2N1 (stereo unspecified)	-1	30*	-15	-3	2	-3
CC(C)(C)NC(=O)C[C@H]1C[C@H](C(=O)N2CCOCC2)[C@@]2(C)c3[nH]c4ccc(Cl)cc4c3CCN2C1=O	6	-2	-21	-4	-3	x
COC(=O)c1ccc(Nc2cc(C)nc3ccccc23)cc1	-1	6	-13	-7	42*	1
O=C(Cn1cc(C(F)(F)F)ccc1=O)NCC1CCCO1 (stereo unspecified)	-1	1	-3	8	3	x
COCCN1CCn2c(nc3cc(NC(=O)NC4CCCCC4)ccc32)C1	0	94*	-8	-1	4	x
COc1ccccc1N1CCN(C(c2cc3cc(C)ccc3[nH]c2=O)c2nnnn2C2CCCC2)CC1 (stereo unspecified)	1	-1	-16	-2	-1	-13
N#CC1=C(N)n2c(s/c(=C\c3ccco3)c2=O)=C(C#N)C1c1ccco1 (stereo unspecified)	2	-1	-24	1	33*	2
O=C(NCc1ccccc1)c1ccc(Cl)cc1	x	x	x	7	x	-8
NC(=O)N/N=C/C=C/c1ccccc1	0	2	-21	0	11	2
O=C(CN1C(=O)S/C(=C/c2cccs2)C1=O)N1CCOCC1	0	0	-12	-12	37*	3
CC1=CC(=O)C(C(C)C)=C/C1=N\OS(=O)(=O)c1ccccc1	x	x	x	0	x	x
CCCc1cc(C(=O)Cc2nc3ccccc3s2)c(O)cc1O	2	19	-15	1	38*	2
COc1ccc(CCNC(=O)COc2cc(C)cc3oc(=O)cc(C)c23)cc1OC	-1	5	3	4	9	2
Cc1nc(N)sc1C(=O)N/N=C/c1ccco1	1	-1	-30	1	38*	-9
CCOC(=O)C1C2C=CC(CC2)N1c1ccccc1 (stereo unspecified)	0	2	-9	0	4	18
CCCCc1cc(=O)oc2cc(OCC(=O)N3C[C@H]4C[C@@H](C3)c3cccc(=O)n3C4)ccc12	1	6	-26	5	13	-5
Oc1ccc(/C=N/Nc2ccc(C(F)(F)F)cn2)c(O)c1	421*	-2	-9	-4	24	17
NCCNC(=O)c1c(O)c2cccc3c2n(c1=O)CCC3	6	1	-14	15	-2	-5
COc1ccc(C2Nc3ccccc3C(=O)N2Cc2ccncc2)cc1COc1ccc(NC(C)=O)cc1 (stereo unspecified)	x	x	x	-2	x	x
COc1ccc(/C=C/C(=O)NC(=S)Nc2ccc(S(N)(=O)=O)cc2)cc1	2	3	1	2	28	-9
SMILES	PfHsp40 yeast	FBA Mtb inh	PrP 5UTR inh	PrPC surface inh	GDH-TPI counter	BJeLR viability
COc1ccc(C(C#N)=Cc2ccc(NC(C)=O)cc2)cc1	3	2	-67	2	40*	x
O=CC1=C(c2ccccc2)Oc2ccccc2O1	495*	1	-10	7	7	12
COc1ccc(C2CC(c3ccccc3)=NN2c2ccc(C(N)=O)cc2)cc1 (stereo unspecified)	0	+	-14	7	15	13
CCOC(=O)C1(C(C)(C)CC)CC(CSc2nc3ccccc3[nH]2)OC1=O (stereo unspecified)	69*	-2	-22	5	-7	-17
CC1=C2NC(N)=[N+](CC3CC3)C(Cc3ccccc3)[C@@H]2n2c(=O)n(-c3ccccc3)c(=O)n2C1 (stereo partly specified)	x	x	x	-4	x	x
O=C(O)c1cccc(-n2c(/C=C/c3ccccc3)nc3ccccc3c2=O)c1	1	1	-6	6	32*	-1
CC(C)OC(=O)C1C2C=CC3(CN(Cc4cccs4)C(=O)C13)O2 (stereo unspecified)	1	123*	-24	-2	-4	2
COc1cc(/C=N/NC(=O)/C(=C\c2ccc([N+](=O)[O-])cc2)NC(=O)c2ccccc2)cc(OC)c1O	1	-1	-17	-34	43*	-8
Cc1ccc(-c2cc(C(=O)NN=Cc3ccc(-c4ccccc4)cc3)[nH]n2)cc1	x	x	x	-5	x	x
COCCNC(=O)c1c(N)n(/N=C/c2cccs2)c2nc3ccccc3nc12	17	-9	-13	2	17	7
CC(C)C(NC(=O)[C@H](Cc1ccccc1)NC(=O)OCc1ccccc1)P(=O)(O)OC(Cc1ccccc1)C(=O)O (stereo partly specified)	x	x	x	5	x	x
Cc1c(C(=O)O)cccc1-c1ccc(/C=N/n2cnnc2)o1	0	3	-24	-3	31*	8
Cc1cccn2c(=O)c3cc(C(=O)N4c5ccccc5CC4C)n(C)c3nc12 (stereo unspecified)	-1	0	-12	1	8	3
Cc1cc(C)c2c(N=NN(C)C)[nH]nc2n1	68*	-2	-17	-7	16	-4
CCn1c(-c2ccccc2)c(C(=O)O)c2ccccc21	-2	28*	-9	-4	-1	-7
CC(=O)NC1=NN(C(C)=O)C(c2cccs2)S1 (stereo unspecified)	40*	0	-7	2	0	-3
C=C(C)C1Cc2c(C)nn(-c3nc(C)cc(C)n3)c2C1 (stereo unspecified)	113*	3	-2	6	-6	-2
CCN1/C(=C/c2ccc3cc(C)cc(C)c3[n+]2CC)Sc2cc(C)ccc21	-6	0	1	-6	0	x
CCC(=O)NC(c1ccco1)c1cc(Cl)c2cccnc2c1O (stereo unspecified)	277*	-3	-25	-6	-4	-3
CN(C)C(=O)c1ccc(Nc2ncnc3sc4c(c23)CCCCC4)cc1	-1	0	-14	0	12	-8
COc1cccc(-c2cc3nc(-c4ccccc4)cc(=O)n3[nH]2)c1	-2	84*	-35	10	14	21
CCOC(=O)N1CCN(S(=O)(=O)c2ccc(C(=O)NNc3nc4ccc(Cl)cc4s3)cc2)CC1	274*	-1	-18	x	16	18
COc1ccc2oc(C(=O)OCC(=O)c3ccc4c(c3)OCCO4)c(C)c2c1	72*	-2	6	-2	0	0
O=C(COC(=O)c1ccc(Br)o1)NCc1ccc2c(c1)OCO2	0	-1	-13	-8	0	x
CC(=O)Nc1cncc(-c2cccc(C(=O)NCCN(C)C)c2)n1	x	8	x	10	12	x
COc1ccc2c(=O)cc(C(=O)O)oc2c1	x	6	-17	4	9	-1
Cc1c(Cl)c(=O)oc2cc(OCC(=O)NCc3cccs3)ccc12	0	37*	-2	-3	14	7
